Data: PubChem BioAssay (NCI)
“And” between values parts separate entries of the source, which are not always exact repeats. Identical values can stand only once. The panel holds about 83,000 compounds, 20% with a hit somewhere; the sample as a whole holds those more often.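 96-well plates, one dose, 48 hours. Percent growth reported; active if below 10.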 The source made the active and inactive calls.

Each molecule was assayed on MDA-MB-468 breast (assay: NCI-60 one-dose screen, 48 h (100 = growth as untreated, 0 = no growth, -100 = all killed)). Conditions: 10 µM unless noted.

| Structure (SMILES) | growth |
| --- | --- |
| c1ccc(OCC[P+](c2ccccc2)(c2ccccc2)c2ccccc2)cc1 | -18.1% (active) |
| Cc1cc[n+](CCCC[n+]2ccc(C)cc2)cc1 | 99% (inactive) |
| NC(=S)Nc1ccc2c(c1)Cc1ccccc1-2 | 69.4% (inactive) |
| COc1cc2c(Nc3ccc(Br)cc3F)ncnc2cc1OCC1CCN(C)CC1 | -23.3% (active) |
| Cc1cc(Br)c(C)cc1Br | 92.2% (inactive) |
| COc1ccc(CNCCCN2C(=O)c3ccc4c5c(ccc(c35)C2=O)C(=O)N(CCCNCCCCNCCCN)C4=O)c(OC)c1OC | -85.6% (active) |
| Clc1ccccc1CNc1c2ccccc2nc2ccccc12 | -27.9% (active) |
| Cn1ccnc1C(=O)C(=O)Nc1ccc(CC(=O)Nc2ccccc2)cc1 | 109% (inactive) |
| CC[C@H](C)C(=O)O[C@H]1C[C@@H](C)C=C2C=C[C@H](C)[C@H](CC[C@@H]3C[C@@H](O)CC(=O)O3)[C@H]21 | 103% (inactive) |
| CCCCOc1ccc(/C(C)=N/Nc2cc(C)nc3ccc(Br)cc23)cc1 | 113% (inactive) |
| COc1cc(C2CC(c3ccc(C)cc3)=NN2C=O)ccc1Oc1nc2c(c(=O)n(C)c(=O)n2C)n1C (stereo not given) | 73.8% (inactive) |
| COc1ccc(NC2=C(Cl)C(=O)C(C)=C(C)C2=O)cc1OC | -38.8% (active) |
| Fc1ccccc1/C=C(/C1=NCCN1)n1cnc2ccccc21 | 98.1% (inactive) |
| COc1ccccc1NC(=O)N/C(N)=N/c1nc2ccccc2s1 | 14.2% (inactive) |
| Nc1ccccc1C(=O)Nc1ccc(Cl)cc1Cl | 94.5% (inactive) |
| Fc1ccc(NC(c2ccc(F)cc2)C2CCN(CCCCc3ccccc3)CC2)cc1 (stereo not given) | 7.21% (active) |
| COc1ccc(N(Cc2cc(OC)c(OC)c(OC)c2)C2OC(=O)c3ccccc32)cc1 (stereo not given) | 24.2% (inactive) |
| CCCCCCCCCCCCCCCCCCOc1ccccc1CCCOP(=O)(O)OCC[N+](C)(C)C | 77.3% (inactive) |
| N#CSCC1CC(O)(c2ccccc2)CC(c2ccc(Cl)cc2)O1 (stereo not given) | 47.3% (inactive) |
| CCCCCCCCCCCCN1C(C)=CS/C1=C\C=C\c1scc(C)[n+]1CCCCCCCCCCCC | -23% (active) |

| Structure (SMILES) | growth |
| --- | --- |
| O=[N+]([O-])c1ccc2[nH]c3nccc(NCc4cccc(Cl)c4)c3c2c1 | 69% (inactive) |
| C/C(=C\CCc1ccoc1)CC/C=C(\C)CCCC1COC(=O)C1 (stereo not given) | 97.4% (inactive) |
| O=C(Nc1nc2c(s1)CCc1c-2c(Br)n(Cc2ccccc2)c1Br)c1ccccc1 | 72.8% (inactive) |
| CN(C)c1ccc(C(=NO)c2ccc(N(C)C)cc2)cc1 | -0.198% (active) |
| O=CN1N=C(c2cccc(Nc3ccncc3)c2)CC1c1ccc2c(c1)OCO2 (stereo not given) | 88.7% (inactive) |
| Cc1ccc(NC(=O)c2cc(-c3nc4ccccc4s3)c(=O)n(NS(=O)(=O)c3ccc(Cl)cc3)c2N)cc1 | 109% (inactive) |
| Cc1c(Br)cccc1NC(=O)c1sc2nc3c(cc2c1N)CN(Cc1ccccc1)CC3 | 16.8% (inactive) |
| O=C(CCN1C(=O)c2ccccc2C1=O)Nc1ccc(Cl)cc1 | 116% (inactive) |
| Oc1ccc(C2c3ccccc3Oc3ccccc32)c2cccnc12 | 9.14% (active) |
| O=C(OC1CCCC1)c1ccccc1Cl | 132% (inactive) |
| COc1cc2c(cc1OCCCN1Cc3ccc(OCCCCC(=O)N4CCC(CCN5CCCC5)CC4)cc3C1)N=C(N)C21CCCC1 | 17.4% (inactive) |
| COc1ccc(-n2c(C(O)c3ccccc3)n[nH]c2=S)cc1 (stereo not given) | 98.6% (inactive) |
| CC1(C)S(=O)(=O)OCCOS1(=O)=O | 101% (inactive) |
| CC1=C(C(=O)Nc2ccc(F)cc2)C(c2ccc(C)cc2)C2=C(CC(C)(C)CC2=O)N1 (stereo not given) | 84.7% (inactive) |
| COc1cc(C(=O)N2N=C(c3ccc(S(C)(=O)=O)cc3)CC2c2ccco2)cc(OC)c1OC (stereo not given) | 36.7% (inactive) |
| CC(=C(c1ccc(OCCN2CCCCC2)cc1)c1ccc(OCCN2CCCCC2)cc1)c1ccc(Cl)cc1 | -79.6% (active) |
| O=c1cc(/C=N\Nc2nc(-c3ccc(Cl)cc3Cl)cs2)c2cc(Cl)ccc2o1 | 102% (inactive) |
| Cc1ccc(Cc2cnc(NC(=O)c3ccc4noc(-c5ccccc5)c4c3)s2)cc1 | 91% (inactive) |
| CNC(=O)c1cc(Oc2ccc(NC(=O)Nc3ccc(Cl)c(C(F)(F)F)c3)cc2)ccn1 | -12.8% (active) and 20.5% (inactive) |
| CO[C@H](C(=O)[C@@H](O)[C@@H](C)O)[C@@H]1Cc2cc3cc(O[C@H]4C[C@@H](O[C@H]5C[C@@H](O)[C@H](O)C(C)O5)[C@H](O)C(C)O4)c(C)c(O)c3c(O)c2C(=O)[C@H]1O[C@H]1C[C@@H](O[C@H]2C[C@@H](O[C@H]3C[C@](C)(O)C(=O)C(C)O3)[C@@H](O)C(C)O2)[C@H](O)C(C)O1 (stereo not given in full) | -46.7% (active) |
